Inconclusive results are not listed. A call without a number means that no potency is given here. Activity calls are given as the source filed them. Unless noted, the call rests on the fitted dose curve; in most records, active means well fitted curve in the direction sought with a large enough effect in the repeat runs; inconclusive means weak or mixed curves; inactive means no such curve, though single readings can be large; an effect the other way counts as inactive or inconclusive.
Legend:
[1] = qHTS assay to identify small molecule antagonists of the glucocorticoid receptor (GR) signaling pathway - cell viability counter screen (AID 720693); further: nearly all actives have a fitted effect of over 55% in size
[2] = qHTS assay for identifying genotoxic compounds that show differential cytotoxicity against isogenic chicken DT40 cell lines with known DNA damage response pathways - wild type cell line (AID 743012); further: nearly all actives have a fitted effect of over 60% in size; further: potency means the concentration at half of the fitted maximal effect
Method in brief: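 Luminescent ATP viability signal (CellTiter-Glo, 30 min RT) recorded after wild type DT40 cells were incubated with compounds for 40 h at 37 C/5% CO2.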

[3] = qHTS assay for identifying genotoxic compounds that show differential cytotoxicity against isogenic chicken DT40 cell lines with known DNA damage response pathways - Rev3 mutant cell line (AID 743014); further: nearly all actives have a fitted effect of over 55% in size; further: potency means the concentration at half of the fitted maximal effect
[4] = qHTS assay for identifying genotoxic compounds that show differential cytotoxicity against isogenic chicken DT40 cell lines with known DNA damage response pathways - Rad54/Ku70 mutant cell line (AID 743015); further: nearly all actives have a fitted effect of over 60% in size; further: potency means the concentration at half of the fitted maximal effect
[5] = qHTS assay to identify small molecule antagonists of the androgen receptor (AR) signaling pathway - cell viability counter screen (AID 743033; further: nearly all actives have a fitted effect of over 45% in size)
[6] = qHTS assay to identify small molecule antagonists of the androgen receptor (AR) signaling pathway using the MDA cell line - cell viability counter screen (AID 743041; further: nearly all actives have a fitted effect of over 45% in size)
Method in brief: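 Cytotoxicity counter screen: MDA-kb2 AR-luc cells, compound + R1881, 16 h, 37C, 0% CO2; CellTiter-Fluor added at 15.5 h, fluorescence read after 30 min.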

[7] = qHTS assay to identify small molecule antagonists of the thyroid receptor (TR) signaling pathway - cell viability counter screen (AID 743064); further: nearly all actives have a fitted effect of over 50% in size; further: potency means the concentration at half of the fitted maximal effect
Method in brief: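 GH3.TRE-Luc rat pituitary cells dosed after 4 hr plating, co-stimulated with T3 at 1 nM final, incubated 23.5 h at 37 C. Viability measured in the same wells by CellTiter-Fluor fluorescence after 30 min further at 37 C.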

[8] = qHTS assay to identify small molecule antagonists of the thyroid receptor (TR) signaling pathway (AID 743065); further: nearly all actives have a fitted effect of over 55% in size; further: potency means the concentration at half of the fitted maximal effect
Method in brief: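 GH3.TRE-Luc rat pituitary cells (two TREs driving luciferase) were dosed with compound, then stimulated with 1 nM T3 (final) for 23.5 h at 37 C. ONE-Glo luminescence was the read-out, with CellTiter-Fluor fluorescence as the cytotoxicity counter-screen.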

[9] = target: Androgen receptor (Homo sapiens) (UniProt P10275); assay: qHTS assay to identify small molecule agonists of the androgen receptor (AR) signaling pathway using the MDA cell line (AID 743040; further: nearly all actives have a fitted effect of over 20% in size)
Chain of Androgen receptor (Homo sapiens) (P10275 whole entry, looked up): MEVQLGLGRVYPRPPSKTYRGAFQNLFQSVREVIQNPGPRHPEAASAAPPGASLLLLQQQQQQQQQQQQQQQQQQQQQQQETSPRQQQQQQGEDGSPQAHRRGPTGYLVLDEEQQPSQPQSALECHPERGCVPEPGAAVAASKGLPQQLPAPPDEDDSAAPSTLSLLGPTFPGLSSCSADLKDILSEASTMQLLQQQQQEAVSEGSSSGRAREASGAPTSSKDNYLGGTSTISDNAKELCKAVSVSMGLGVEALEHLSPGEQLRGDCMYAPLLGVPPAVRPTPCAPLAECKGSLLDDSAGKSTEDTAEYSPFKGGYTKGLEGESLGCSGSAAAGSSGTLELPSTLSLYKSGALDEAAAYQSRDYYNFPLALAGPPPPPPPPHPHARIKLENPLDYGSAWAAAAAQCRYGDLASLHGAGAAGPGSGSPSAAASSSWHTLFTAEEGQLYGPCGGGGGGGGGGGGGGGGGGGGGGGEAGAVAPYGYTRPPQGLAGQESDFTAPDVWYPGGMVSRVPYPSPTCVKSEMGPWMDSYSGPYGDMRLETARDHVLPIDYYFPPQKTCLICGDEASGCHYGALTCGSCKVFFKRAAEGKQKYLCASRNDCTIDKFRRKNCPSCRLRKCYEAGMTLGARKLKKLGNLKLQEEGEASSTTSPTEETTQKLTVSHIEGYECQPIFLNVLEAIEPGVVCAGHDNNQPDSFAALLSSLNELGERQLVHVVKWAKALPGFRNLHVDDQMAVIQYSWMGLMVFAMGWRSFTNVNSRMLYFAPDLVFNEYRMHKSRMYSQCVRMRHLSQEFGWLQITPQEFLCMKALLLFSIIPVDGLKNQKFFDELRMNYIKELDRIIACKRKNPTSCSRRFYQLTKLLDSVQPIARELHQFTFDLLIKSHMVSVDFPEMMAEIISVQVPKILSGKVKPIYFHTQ
Method in brief: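 Luciferase read-out, ONE-Glo, 30 min RT. Cells: MDA-kb2 AR-luc, MMTV promoter with AR and GR response elements. Compound exposure 16 h, 37C, 0% CO2, after 5 h pre-incubation. qHTS agonist mode.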

[10] = target: Androgen receptor (Homo sapiens) (UniProt P10275); assay: qHTS assay to identify small molecule antagonists of the androgen receptor (AR) signaling pathway (AID 743035; active means well fitted inhibition curve with a large enough effect in the signal ratio in the repeat runs, not every such curve was filed as active; the % refers to the signal ratio; further: potency means the concentration at half of the fitted maximal effect)
Method in brief: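 Quantitative HTS of the Tox21 10K library used HEK293 AR-UAS-bla cells stimulated with R1881 alongside compound for 16 h at 37C, followed by beta-lactamase FRET detection (LiveBLAzer B/G, 2 h, RT).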

SMILES | Potency [1] | Potency [2] | Potency [3] | Potency [4] | Potency [5] | Potency [6] | Potency [7] | Potency [8] | outcome [9] | Potency [10]
Cc1c(-c2cccnc2)c2ccccc2n1CCCCC(=O)O | inactive | inactive | 30.6 µM (active) | inactive | inactive | inactive | inactive | inactive | – | –
CC(C)Cc1nccs1 | inactive | inactive | inactive | inactive | inactive | inactive | inactive | inactive | – | –
FC1(F)C(F)(F)C(F)(F)C2(F)C(F)(C1(F)F)C(F)(F)C(F)(F)C1(F)C(F)(F)C(F)(F)C(F)(F)C(F)(F)C12F (centres undefined) | inactive | inactive | inactive | inactive | inactive | inactive | inactive | inactive | – | –
C/C=C1\[C@H]2C=C(C)C[C@]1(N)c1ccc(=O)[nH]c1C2 | inactive | inactive | inactive | inactive | inactive | inactive | inactive | inactive | – | –
CCCCCCCCCCCCCCCCC(=O)O | inactive | inactive | inactive | inactive | inactive | inactive | inactive | inactive | inactive | –
CCCOC(C)=O | inactive | inactive | inactive | inactive | inactive | inactive | – | inactive | inactive | –
CCOCCn1c(N2CCCN(C)CC2)nc2ccccc21 | inactive | inactive | inactive | inactive | inactive | inactive | inactive | inactive | inactive | inactive
NC(=O)c1ccccc1C(N)=O | inactive | inactive | inactive | inactive | inactive | inactive | inactive | inactive | inactive | inactive
CO[C@@H]1[C@@H](O[C@@H]2O[C@H](C)[C@@H](O[C@H]3C[C@@](C)(O)[C@@H](O)[C@H](C)O3)[C@H](N(C)C)[C@H]2O)[C@@H](CC=O)C[C@@H](C)[C@@H](O[C@@H]2CC[C@H](N(C)C)[C@@H](C)O2)/C=C/C=C/C[C@@H](C)OC(=O)C[C@H]1OC(C)=O | inactive | 8.41 µM (active) | 6.68 µM (active) | 7.5 µM (active) | inactive | inactive | 26.6 µM (active) | – | – | –
Clc1cccc(C(c2ccc3nc[nH]c3c2)n2ccnc2)c1 (centres undefined) | inactive | 21.1 µM (active) | 26.6 µM (active) | 26.6 µM (active) | inactive | inactive | inactive | – | inactive | –
Nc1ccc(C(=O)Oc2ccccc2)c(O)c1 | inactive | 29.8 µM (active) | inactive | 29.8 µM (active) | inactive | inactive | inactive | – | – | –
Cc1cc(SC2=C(O)C[C@@](CCc3ccc(N)cc3)(C(C)C)OC2=O)c(C(C)(C)C)cc1CO | inactive | inactive | inactive | inactive | inactive | inactive | inactive | inactive | inactive | inactive
CCCCCCCCCC(C)C=O (centres undefined) | inactive | inactive | inactive | inactive | inactive | inactive | inactive | – | – | –
CCCN(C1CCN(C(=O)C2CCNCC2)CC1)[C@@H]1CCc2ccc(OC)cc2C1 | inactive | 15.4 µM (active) | 15.4 µM (active) | 19.3 µM (active) | inactive | – | 68.6 µM (active) | 54.5 µM (active) | inactive | –
CCC(=O)O[C@@H]1C[C@H]2CC[C@]1(C)C2(C)C | inactive | inactive | inactive | inactive | inactive | inactive | inactive | inactive | – | –
CC(=O)Nc1ccccc1O | inactive | inactive | inactive | inactive | inactive | inactive | inactive | inactive | – | –
CC(C(=O)O)c1ccc2c(c1)Cc1cccnc1O2 (centres undefined) | inactive | inactive | inactive | inactive | inactive | inactive | inactive | inactive | inactive | –
CC(=O)Oc1cccc2c1C(=O)c1c(OC(C)=O)cc(C(=O)O)cc1C2=O | inactive | inactive | inactive | inactive | inactive | – | – | inactive | inactive | –
CCCCOc1ccc(N)cc1 | inactive | inactive | inactive | inactive | inactive | inactive | inactive | inactive | – | –
CCC1=C(C)CN(C(=O)NCCc2ccc(S(=O)(=O)NC(=O)NC3CCC(C)CC3)cc2)C1=O (centres undefined) | inactive | inactive | inactive | inactive | inactive | inactive | inactive | inactive | inactive | inactive
CCOC(OCC)OCC | inactive | inactive | inactive | inactive | inactive | inactive | inactive | inactive | – | –
CCCC(=O)OCCC(C)C | inactive | inactive | inactive | inactive | inactive | inactive | inactive | inactive | inactive | inactive
COc1cc(CNC(=O)CCCC/C=C/C(C)C)ccc1O | inactive | inactive | inactive | inactive | inactive | inactive | inactive | – | – | –
O=C(O)COCC(=O)O | inactive | inactive | inactive | inactive | inactive | inactive | inactive | inactive | – | –
CCOc1ccc(NC(C)=O)cc1N | inactive | inactive | inactive | inactive | inactive | inactive | inactive | inactive | inactive | –
CCCCCO | inactive | inactive | inactive | inactive | inactive | inactive | inactive | inactive | – | –

SMILES | Potency [1] | Potency [2] | Potency [3] | Potency [4] | Potency [5] | Potency [6] | Potency [7] | Potency [8] | outcome [9] | Potency [10]
O=C(O)c1ccc(O)c(O)c1 | inactive | inactive | inactive | inactive | inactive | inactive | – | inactive | inactive | inactive
O=[N+]([O-])c1ccccc1CCO | inactive | inactive | inactive | inactive | inactive | inactive | inactive | inactive | – | –
CC(=O)CC/C=C(\C)CC/C=C(\C)CC/C=C(\C)CCC=C(C)C | inactive | inactive | inactive | inactive | inactive | inactive | inactive | – | – | –
CCCc1nc(C)c2c(=O)[nH]c(-c3cc(S(=O)(=O)N4CCN(CC)CC4)ccc3OCC)nn12 | inactive | inactive | inactive | inactive | inactive | – | – | – | – | inactive
O=C(O)c1ccncc1 | inactive | inactive | inactive | inactive | inactive | inactive | inactive | inactive | inactive | inactive
CCOc1ccc2c(c1)C(C)CC(C)(C)N2 (centres undefined) | inactive | 27.3 µM (active) | 54.5 µM (active) | 48.6 µM (active) | inactive | inactive | inactive | inactive | inactive | –
O=C(Nc1ccccc1)c1cc([N+](=O)[O-])ccc1Cl | inactive | 68.6 µM (active) | 68.6 µM (active) | 68.6 µM (active) | inactive | inactive | – | 61.1 µM (active) | inactive | 24.5 µM (active)
COc1cccc([C@H](O)C2CCN(CCc3ccc(F)cc3)CC2)c1OC | inactive | 27.3 µM (active) | 1.72 µM (active) | 4.33 µM (active) | inactive | inactive | – | – | – | –
COc1ccc(/C=C/S(=O)(=O)NC(=O)c2ccc(C)cc2Cl)cc1 | inactive | inactive | inactive | inactive | inactive | inactive | inactive | – | – | –
CCCC1CCCC(=O)O1 (centres undefined) | inactive | inactive | inactive | inactive | inactive | inactive | inactive | inactive | – | –
NC(=O)c1ccccc1 | inactive | inactive | inactive | inactive | inactive | inactive | inactive | inactive | inactive | inactive
O=C(NC1CCN(CCc2c[nH]c3ccccc23)CC1)c1ccccc1 | inactive | 23.7 µM (active) | 33.5 µM (active) | 29.8 µM (active) | inactive | inactive | 26.6 µM (active) | 26.6 µM (active) | – | –
CCCCCCCCCCCCN1CCOCC1 | inactive | 27.3 µM (active) | 8.63 µM (active) | 19.3 µM (active) | inactive | inactive | inactive | inactive | – | –
CC(C)(O)C(=O)O | inactive | inactive | inactive | inactive | inactive | inactive | inactive | inactive | – | –
O=C(O)c1c2ccccc2cc2ccccc12 | inactive | inactive | inactive | inactive | inactive | inactive | – | inactive | – | –
CC(C)CCCCCOC(=O)CS | inactive | 61.1 µM (active) | 54.5 µM (active) | 54.5 µM (active) | inactive | inactive | inactive | inactive | – | –
Cc1ccc(NC=O)c(C)c1 | inactive | inactive | inactive | inactive | inactive | inactive | inactive | inactive | – | –
OCC(O)c1ccccc1 (centres undefined) | inactive | inactive | inactive | inactive | inactive | inactive | inactive | inactive | – | –
Cc1cccc(C)c1NC(=O)CN1CCCC1 | inactive | inactive | inactive | inactive | inactive | inactive | inactive | inactive | – | –
CC(=O)Nc1ccn(C2COC(COC(=O)c3ccccc3)O2)c(=O)n1 (centres undefined) | inactive | 9.44 µM (active) | 13.3 µM (active) | 11.9 µM (active) | inactive | inactive | inactive | 16.8 µM (active) | – | –
O=C(O)c1cc(C(=O)O)cc([N+](=O)[O-])c1 | inactive | inactive | inactive | inactive | inactive | inactive | – | inactive | – | –
COC(=O)C(C)(C)C | inactive | inactive | inactive | inactive | inactive | inactive | inactive | inactive | – | –
CC(O)CN (centres undefined) | inactive | inactive | inactive | inactive | inactive | – | inactive | – | – | –
CC(CCl)OC(C)CCl (centres undefined) | inactive | inactive | inactive | inactive | inactive | inactive | inactive | inactive | – | –
CCc1ccc(C(=O)C(C)CN2CCCCC2)cc1 (centres undefined) | inactive | 11.9 µM (active) | 11.9 µM (active) | 16.8 µM (active) | inactive | – | inactive | – | – | –
Nc1ccc(-c2ccc(F)cc2)cc1 | inactive | 68.6 µM (active) | 48.6 µM (active) | 68.6 µM (active) | inactive | inactive | inactive | inactive | – | –

From PubChem BioAssay (Tox21)
